In PubChem BioAssay one finds nuclear beta-catenin stimulation data, which are given here for 37 molecules.

Calls of active or inactive are those of the source. Rule as the data show it: active = nuclear beta-catenin stimulation mostly above about 4.2% (no sharp cut-off); inactive = mostly below about 10%.

The assay in a line: stimulators of nuclear beta-catenin in C2C12, primary screen, imaging, WNT3A-conditioned medium, mouse C2C12, NPC library (AID 1117326). Also: reference of the scale not given here. The conditions noted are these: stronger effect = higher value.

With `O=C1c2ccccc2C(=O)c2c1ccc(O)c2O`, the nuclear beta-catenin stimulation runs as follows: (at 10 µM) 1.2% (inactive); (stimulation, at 2 µM) 0.3%.

As for `CN(C)C(=O)Nc1ccc(Cl)c(Cl)c1`, the nuclear beta-catenin stimulation is, setting by setting: (at 10 µM) 3.6% (inactive); (stimulation, at 2 µM) 0.5%.

In the case of `C[C@@H]1C[C@H]2[C@@H]3CCC4=CC(=O)C=C[C@]4(C)[C@@]3(F)[C@@H](O)C[C@]2(C)[C@@]1(O)C(=O)COP(=O)(O)O`, the nuclear beta-catenin stimulation (at 10 µM) was 1.2% (inactive) and the nuclear beta-catenin stimulation (stimulation, at 2 µM) amounted to 0.8%.

Consider `CCCCCCCCCCCCCCCCC(C(=O)O)C(O)(CC(=O)O)C(=O)O` (centres undefined), for which the nuclear beta-catenin stimulation is, setting by setting: (at 10 µM) -0.9% (inactive); (stimulation, at 2 µM) -0.6%.

In the case of `CN1[C@@H]2CC[C@H]1CC(OC(=O)C(O)c1ccccc1)C2` (some centres undefined), the nuclear beta-catenin stimulation reads like this: (at 10 µM) -0.1% (inactive); (stimulation, at 2 µM) -2.6%.

For the molecule `NC(=NCCCCCCN=C(N)/N=C(\N)Nc1ccc(Cl)cc1)/N=C(\N)Nc1ccc(Cl)cc1`, the nuclear beta-catenin stimulation (at 10 µM) is -2.3% (active) and the nuclear beta-catenin stimulation (stimulation, at 2 µM) worked out at 45.4%.

With `CO[C@H]1C=CO[C@@]2(C)Oc3c(C)c(O)c4c(O)c(c(/C=N/N5CCN(C)CC5)c(O)c4c3C2=O)NC(=O)/C(C)=C\C=C[C@H](C)[C@H](O)[C@@H](C)[C@@H](O)[C@@H](C)[C@H](OC(C)=O)[C@@H]1C`, the nuclear beta-catenin stimulation (at 10 µM) was 0.6% (inactive) and the nuclear beta-catenin stimulation (stimulation, at 2 µM) came out at 1.2%.

`CC1(C)S[C@@H]2[C@H](NC(=O)[C@H](N)c3ccccc3)C(=O)N2[C@H]1C(=O)O`: the nuclear beta-catenin stimulation is, setting by setting: (at 10 µM) -0.1% (inactive); (stimulation, at 2 µM) -0.4%.

As to `C[C@]12CCC(=O)C=C1CC[C@@H]1[C@@H]2[C@@H](O)C[C@@]2(C)[C@H]1CC[C@]2(O)C(=O)COP(=O)(O)O`, the nuclear beta-catenin stimulation reads like this: (at 10 µM) -0.6% (inactive); (stimulation, at 2 µM) -0.1%.

As for `COc1ccc(CCN2CCC(Nc3nc4ccccc4n3Cc3ccc(F)cc3)CC2)cc1`, the nuclear beta-catenin stimulation (at 10 µM) was -1.3% (inactive) and the nuclear beta-catenin stimulation (stimulation, at 2 µM) came out at 3.9%.

For the molecule `Cc1ccsc1/C=C/C1=NCCCN1C`, the nuclear beta-catenin stimulation was -0.7% (inactive) (at 10 µM) and 0.1% (stimulation, at 2 µM).

As for `O=C(O)CCC(=O)c1ccc(-c2ccccc2)cc1`, the nuclear beta-catenin stimulation by setting is: (at 10 µM) 4.2% (inactive); (stimulation, at 2 µM) 0.6%.

In the case of `CCCCOc1ccc(C(=O)CCN2CCCCC2)cc1`, the nuclear beta-catenin stimulation reads like this: (at 10 µM) 1.2% (inactive); (stimulation, at 2 µM) -0.2%.

On to `O=C(O)c1ccccc1Nc1cccc(C(F)(F)F)c1`, for which the nuclear beta-catenin stimulation is 1.3% (inactive) (at 10 µM) and 2.3% (stimulation, at 2 µM).

For `COc1cc(/C=C/C(=O)CC(=O)/C=C/c2ccc(O)c(OC)c2)ccc1O`, the nuclear beta-catenin stimulation is, setting by setting: (at 10 µM) 1.5% (inactive); (stimulation, at 2 µM) -2.5%.

On to `CC1=NN(c2ccccc2)C(=O)C1`, for which the nuclear beta-catenin stimulation is, setting by setting: (at 10 µM) 0.5% (inactive); (stimulation, at 2 µM) 0.8%.

As for `CCC(C)n1ncn(-c2ccc(N3CCN(c4ccc(OC[C@H]5CO[C@](Cn6cncn6)(c6ccc(Cl)cc6Cl)O5)cc4)CC3)cc2)c1=O` (some centres undefined), the nuclear beta-catenin stimulation runs as follows: (at 10 µM) 36.2% (inactive); (stimulation, at 2 µM) 34.3%.

For the molecule `O=C1C(=O)c2ccccc2C(O)=C1C1CCC(c2ccc(Cl)cc2)CC1` (centres undefined), the nuclear beta-catenin stimulation reads like this: (at 10 µM) 2.2% (inactive); (stimulation, at 2 µM) -1%.

Regarding `CC(=O)Oc1c(C)c(C)c2c(c1C)CC[C@@](C)(CCC[C@H](C)CCC[C@H](C)CCCC(C)C)O2`, the nuclear beta-catenin stimulation runs as follows: (at 10 µM) 1.7% (inactive); (stimulation, at 2 µM) 2%.

Consider `CN1CCC[C@@H]1CCO[C@](C)(c1ccccc1)c1ccc(Cl)cc1`, for which the nuclear beta-catenin stimulation is, setting by setting: (at 10 µM) 7.8% (inactive); (stimulation, at 2 µM) 2.3%.

On to `C=C[C@@]1(C)CC(=O)[C@]2(O)[C@@]3(C)[C@@H](O)CCC(C)(C)[C@@H]3[C@H](O)[C@H](OC(C)=O)[C@@]2(C)O1`, for which the nuclear beta-catenin stimulation (at 10 µM) was 1.1% (inactive) and the nuclear beta-catenin stimulation (stimulation, at 2 µM) came to 0.6%.

Consider `Cc1cc(NC(=O)C2=C(O)c3ccccc3S(=O)(=O)N2C)no1`, for which the nuclear beta-catenin stimulation was 4% (inactive) (at 10 µM) and 1.7% (stimulation, at 2 µM).

Turning to `Cc1c(C(=O)O)c(O)cc2c1C(=O)c1c(O)c([C@@H]3O[C@H](CO)[C@@H](O)[C@H](O)[C@H]3O)c(O)c(O)c1C2=O`, the nuclear beta-catenin stimulation was 0% (inactive) (at 10 µM) and 0.8% (stimulation, at 2 µM).

In the case of `Nc1ccc(C(=O)O)c(O)c1`, the nuclear beta-catenin stimulation (at 10 µM) is 0.9% (inactive) and the nuclear beta-catenin stimulation (stimulation, at 2 µM) was found to be 1.5%.

Turning to `Cc1ccc(S(=O)(=O)NC(=O)NN2CC3CCCC3C2)cc1` (centres undefined), the nuclear beta-catenin stimulation was 0.7% (inactive) (at 10 µM) and 1.2% (stimulation, at 2 µM).

In the case of `CCCc1ncc(C[n+]2ccccc2C)c(N)n1`, the nuclear beta-catenin stimulation reads like this: (at 10 µM) -1.3% (inactive); (stimulation, at 2 µM) -2%.

As to `Nc1ccc(S(=O)(=O)Nc2nccs2)cc1`, the nuclear beta-catenin stimulation reads like this: (at 10 µM) 0% (inactive); (stimulation, at 2 µM) 0%.

Consider `O=C(O)/C=C(\CC(=O)O)C(=O)O`, for which the nuclear beta-catenin stimulation by setting is: (at 10 µM) -0.9% (inactive); (stimulation, at 2 µM) -0.6%.

Take `NC(N)=NCCN1CCCCCCC1`: the nuclear beta-catenin stimulation (at 10 µM) was 0.1% (inactive) and the nuclear beta-catenin stimulation (stimulation, at 2 µM) is -0.3%.

Turning to `Cc1cc(=O)n(-c2ccccc2)n1C`, the nuclear beta-catenin stimulation runs as follows: (at 10 µM) 1.1% (inactive); (stimulation, at 2 µM) 0.3%.

Consider `CCCCC(=O)O[C@]1(C(=O)CO)[C@@H](C)C[C@H]2[C@@H]3CCC4=CC(=O)C=C[C@]4(C)[C@@]3(F)[C@@H](O)C[C@@]21C`, for which the nuclear beta-catenin stimulation (at 10 µM) was 2.9% (inactive) and the nuclear beta-catenin stimulation (stimulation, at 2 µM) came out at 5.5%.

For `NCC1CCC(C(=O)O)CC1` (centres undefined), the nuclear beta-catenin stimulation is, setting by setting: (at 10 µM) 0.7% (inactive); (stimulation, at 2 µM) 0.5%.

Take `CCN(CC)CCOC(=O)C(c1ccccc1)c1ccccc1`: the nuclear beta-catenin stimulation is 0.8% (inactive) (at 10 µM) and -1.4% (stimulation, at 2 µM).

As for `COC(=O)Nc1nc2ccc(Sc3ccccc3)cc2[nH]1`, the nuclear beta-catenin stimulation (at 10 µM) is 56.8% (active) and the nuclear beta-catenin stimulation (stimulation, at 2 µM) was 33.5%.

On to `C/C=C1\[C@H]2C=C(C)C[C@]1(N)c1ccc(=O)[nH]c1C2`, for which the nuclear beta-catenin stimulation by setting is: (at 10 µM) -0.8% (inactive); (stimulation, at 2 µM) -0.8%.

For `CCO/C([O-])=N/c1c[n+](N2CCOCC2)no1`, the nuclear beta-catenin stimulation is 0.8% (inactive) (at 10 µM) and 1.2% (stimulation, at 2 µM).

For the molecule `C[C@@H]1CN(c2c(F)c(F)c3c(=O)c(C(=O)O)cn(C4CC4)c3c2F)C[C@H](C)N1`, the nuclear beta-catenin stimulation was -0.9% (inactive) (at 10 µM) and 1.1% (stimulation, at 2 µM).
